Measurements published in PubChem BioAssay (NCATS).
Where “and” joins values, the source holds several entries; their conditions need not be identical. Equal entries are not always repeated. Inconclusive results are not listed. More than one record can exist for a structure, and the calls need not agree. Calls of active or inactive are those of the source. Calls come from the whole dose curve; as a rule, active = well fitted inhibition curve with a large enough effect; inconclusive = small, poorly fitted or top-dose-only effect; inactive = flat fitted curve, though single readings scatter.

These compounds were tested on HEK293 (assay: Cytotoxic Profiling of Annotated Libraries Using Quantitative High-Throughput Screening (AID 1296008; note: nearly all actives have a fitted effect of over 60% in size)). Details: Five cell lines viability, CellTiter-Glo ATP luminescence, 48-72 h; max response: active compounds read low.
Excerpt: Cell-based phenotypic screening is a commonly used approach to discover biological pathways, novel drug targets, chemical probes and high-quality hit-to-lead molecules. Many hits identified from high-throughput screening campaign are ruled out through a series of follow-up potency, selectivity/specificity, and cytotoxicity assays. Prioritization of molecules with little or no cytotoxicity for a more in-depth downstream evaluation influence the future direction of projects, so cytotoxicity profiling of the screening libraries at early stage is essential for increasing the likelihood of candidate success. […] For the annotated library, we also examined the primary targets and mechanistic pathways regularly associated with cell death. To our knowledge, this is the first study to use high-throughput screening to profile large libraries for cytotoxicity assessment in both normal and cancer cell lines. In summary, the results generated here constitutes a valuable resource for the scientific community and provides insight on identifying cytotoxic compounds with particular mechanisms of action, and prioritizing compounds with suitable cytotoxicity profile for further evaluation.
A pintool (Kalypsys) was used to transfer 23 nL of compound solution to the 1536-well assay plates. After 48 or 72 hr incubation at 37 degree Celsius, 5% CO2 and 95% humidity, 2.5 uL of CellTiter-Glo (Promega) was dispensed into each well using a dispenser (Aspect Automation, St. Paul, MN) with solenoid valves (Lee Valves, Westbrook CT). Plates were left at room temperature for 10 min before imaging the ATP-coupled luminescence using a ViewLux microplate imager (PerkinElmer, Waltham, MA).
% is set by controls: 0 for no effect and ±100 for the full control effect; potency is the fitted concentration of half-maximal effect.

Structure (SMILES) | outcome | max response | Potency
CC1=CC(=O)c2ccccc2C1=O | inactive | 2.41% (inactive) | –
CCn1cc(C(=O)O)c(=O)c2cc(F)c(N3CCNCC3)cc21 | – | -12.4% (inactive) and -3.6% (inactive) | –
O=C(O)CCn1c2c(c3ccccc31)C[C@H](NS(=O)(=O)c1ccc(F)cc1)CC2 | inactive | 3.39% (inactive) and -17.8% (inactive) | –
COc1ccc(C(=O)CC(=O)c2ccc(C(C)(C)C)cc2)cc1 | inactive | 1.8% (inactive) | –
COCCCOc1cc(C[C@@H](C[C@H](N)[C@@H](O)C[C@H](C(=O)NCC(C)(C)C(N)=O)C(C)C)C(C)C)ccc1OC | inactive | – | –
NS(=O)(=O)c1cc2c(cc1Cl)NC(C(Cl)Cl)NS2(=O)=O (stereo not given) | inactive | -0.123% (inactive) | –
COc1ccc2c(c1)c(CC(=O)OCC(=O)O)c(C)n2C(=O)c1ccc(Cl)cc1 | inactive | -16.6% (inactive) | –
COc1ccccc1OCC(O)COC(N)=O (stereo not given) | inactive | 2.15% (inactive) | –
O=S(=O)(c1cccc2cnccc12)N1CCCNCC1 | inactive | -25.6% (inactive) | –
CCOc1cc(N)c(Cl)cc1C(=O)NCC1CN(Cc2ccc(F)cc2)CCO1 (stereo not given) | inactive | – | –
CC(C)OC(=O)OCOP(=O)(CO[C@H](C)Cn1cnc2c(N)ncnc21)OCOC(=O)OC(C)C | inactive | -4.37% (inactive) | –
CCc1c2c(nc3ccc(OC(=O)N4CCC(N5CCCCC5)CC4)cc13)-c1cc3c(c(=O)n1C2)COC(=O)[C@]3(O)CC | – | – | 7.5 µM (active) and 1.05 µM (active)
CS(=O)(=O)c1ccc([C@@H](O)[C@@H](CO)NC(=O)C(Cl)Cl)cc1 | – | – | 2.99 µM (active)
C[C@@H](NCCCc1cccc(C(F)(F)F)c1)c1cccc2ccccc12 | – | -18.5% (inactive) | 15 µM (active)
CNS(=O)(=O)Cc1ccc2[nH]cc(CCN(C)C)c2c1 | inactive | 2.84% (inactive) | –
CCc1cc(C(N)=S)ccn1 | inactive | -11.8% (inactive) | –
Cc1cc(NS(=O)(=O)c2ccc(N)cc2)no1 | – | 1.33% (inactive) and -5.68% (inactive) | –
Nc1nc(F)nc2c1ncn2[C@@H]1O[C@H](CO)[C@@H](O)[C@@H]1O | – | -7.93% (inactive) | 0.662 µM (active)
CCC(=O)O[C@]1(C(=O)CCl)[C@@H](C)C[C@H]2[C@@H]3CCC4=CC(=O)C=C[C@]4(C)[C@@]3(F)[C@@H](O)C[C@@]21C | – | -0.886% (inactive) | –
CC(=O)[C@H]1CC[C@H]2[C@@H]3CCC4=CC(=O)CC[C@]4(C)[C@H]3CC[C@]12C | – | – | 16.6 µM (active)
CCn1cc(C(=O)O)c(=O)c2cc(F)c(N3CCN(C)CC3)cc21 | inactive | 0.679% (inactive) | –
C#CCN[C@@H]1CCc2ccccc21 | inactive | -23.7% (inactive) | –
NC(=O)N1c2ccccc2CC(=O)c2ccccc21 | inactive | – | –
COC(=O)Nc1nc2ccc(C(=O)c3ccccc3)cc2[nH]1 | – | -90.7% (inactive) | –
O=C(O)c1cccnc1 | – | -12.4% (inactive) | 2.64 µM (active)
